# Screening data (PubChem BioAssay)
# A selection: hits, their analogues and other compounds. The true share with any hit is near 10%.
# Lamin A splicing: changes lamin A minigene splicing in HeLa cells; hit rate 0.01% among 200,000; Potency, µM (highest dose often 46.1 µM), hits mostly inhibitors; HeLa LMNA splicing GFP/RFP minigene ratio, 48 h; active = well fitted inhibition curve with a large enough effect in the signal ratio, with a control signal flat, not every such curve was filed as active; inconclusive = small, poorly fitted or top-dose-only effect, or effect the other way, or a change in a side signal; the % refers to the signal ratio
#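 Read-out is the ratio of GFP to DsRed2 object intensity, acquired by 488 nm laser-scanning cytometry on HeLa lamin A-EGFP minigene reporter cells. Compound incubation 48 hrs at 37 °C in Opti-MEM with 2% FBS; DMSO 0.5% final.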
# KinaseGlo FLuc: Kinase-Glo luciferase inhibition (counter-screen) | AID 1379 | Q27757 | hit rate 0.28% among 200,000 | Potency, µM (series often up to 38.3 µM), actives largely listed as inhibitors | Kinase-Glo luciferase, ATP luminescence, 8 min; active = well fitted inhibition curve with a large enough effect; inconclusive = small, poorly fitted or top-dose-only effect; note: nearly all actives have a fitted effect of over 60% in size
#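 Compounds were added to a substrate mix at pH 7.2 (50 mM imidazole, 10 uM ATP, within the enzyme's linear range), followed by Kinase-Glo detection reagent; luminescence was measured after 8 minutes at ambient temperature.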
# IMPase inh: membrane-permeable compound that blocks inositol monophosphatase. 120,000 tested, under 10 active. CHO-M1 cells, IP1 accumulation, HTRF TR-FRET ratio. inhibition (IP1 accumulation), % at 46.1 µM. P97697. AID 901; active = well fitted curve in the direction sought with a large enough effect in the signal ratio, not every such curve was filed as active; inconclusive = small, poorly fitted or top-dose-only effect, or a change in a side signal; inactive = no such curve, though single readings can be large or run the other way; the % refers to the signal ratio;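 note: cells stimulated with carbachol in lithium chloride buffer; higher means more IMPase inhibition seen as more IP1 and lower FRET ratio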
# Target sequence (P97697 whole entry, looked up): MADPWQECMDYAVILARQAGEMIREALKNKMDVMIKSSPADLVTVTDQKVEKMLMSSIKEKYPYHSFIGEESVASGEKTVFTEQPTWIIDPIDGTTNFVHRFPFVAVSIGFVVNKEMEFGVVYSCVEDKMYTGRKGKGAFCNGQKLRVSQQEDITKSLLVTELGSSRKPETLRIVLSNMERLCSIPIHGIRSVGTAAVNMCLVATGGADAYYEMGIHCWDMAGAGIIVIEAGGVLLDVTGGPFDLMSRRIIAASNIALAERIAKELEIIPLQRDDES
#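 Carbachol-driven Gq signalling in CHO-M1 cells (2000/well) generates IP1. Compounds that block IMPase raise IP1 and so reduce the FRET signal from Eu-anti-IP1 and d2-IP1 after a 10 min room-temperature lysis.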
# PNC assembly inh: perinucleolar compartment assembly inhibition | PC3M PTB-GFP, PNC prevalence imaging, 16 h; active compounds read low | activity change (PNC), negative = inhibition, % at 10 µM | hit rate 3.1% among 140,000 | AID 2417;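 active = readout at or below -70, meaning at least 70% loss of cells showing the perinucleolar compartment, a nuclear body marking cancer cells; inconclusive = readout between -30 and a set limit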
#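 Read-out is percentage of cells bearing a perinucleolar compartment, from automated 20x imaging of fixed, Hoechst-stained PC3M PTB-GFP cells. Cells were seeded 4 h, then exposed 16 h to compound (23 nl of library stock) in duplicate plates.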
# HPGD inh: inhibitors of human 15-hydroxyprostaglandin dehydrogenase (HPGD); P15428; purified HPGD, NADH fluorescence kinetic, PGE2 substrate; Potency, µM, hits mostly inhibitors; hit rate 4.3% among 150,000; AID 894
# Target sequence (P15428 whole entry, looked up): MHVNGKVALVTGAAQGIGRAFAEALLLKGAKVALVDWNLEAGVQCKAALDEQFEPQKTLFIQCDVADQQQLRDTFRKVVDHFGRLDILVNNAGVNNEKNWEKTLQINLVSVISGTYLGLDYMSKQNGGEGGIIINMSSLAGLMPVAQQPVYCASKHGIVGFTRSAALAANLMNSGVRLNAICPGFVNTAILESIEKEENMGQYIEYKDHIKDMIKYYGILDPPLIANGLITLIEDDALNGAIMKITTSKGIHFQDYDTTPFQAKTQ
#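 NADH formation kinetics: reaction with 30 uM PGE2 and 1 mM NAD+ (final), 20 nM enzyme, Tris-HCl pH 8 with Tween 20, after 15 min compound preincubation at room temperature. Fluorescence change, last versus first of five reads.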
# ALDH1A1 block: ALDH1A1 (human) enzyme inhibition; hit rate 7.3% among 220,000; Potency, µM (highest dose often 75.3 µM), hits mostly inhibitors; Purified ALDH1A1, NADH fluorescence, propionaldehyde substrate; P00352
# Numbers stand for hits; . = inactive; ? = inconclusive; / = no result shown; [ ] = another dose, or the depositor's remark. Unless noted, calls come from the whole dose curve; as a rule, active = well fitted inhibition curve with a large enough effect (not every such curve was filed as active); inconclusive = small, poorly fitted or top-dose-only effect, or another doubt; inactive = no such curve, though single readings can be large or run the other way.
SMILES,Lamin A splicing,KinaseGlo FLuc,IMPase inh,PNC assembly inh,HPGD inh,ALDH1A1 block
CCOC(=O)c1ccc(NC(=O)CN2C(=O)CSCC2=O)cc1,.,.,.,.,.,?
O=C(COc1ccc(Cl)cc1)Nc1ccc(Cl)cn1,.,/,.,.,/,.
CCCN(CCC)C1CC(=O)N(Cc2ccccc2)C1=O (stereo not given),.,.,.,.,.,11.2µM
Cc1[nH]c2ccccc2c1[C@H]1[C@@H](CC#N)C1(C)C,.,.,.,.,.,22.4µM
O=C(CNCc1ccccc1Cl)Nc1ccc2c(c1)OCCO2,/,/,/,/,/,13µM
COc1ccc(S(=O)(=O)N(CCO)c2ccccc2CN(C)CC=Cc2ccc(Cl)cc2)cc1,/,.,/,/,.,.
O=C(OCc1cc(=O)n2nc(-c3cccs3)sc2n1)c1ccccc1Br,.,/,/,/,/,/
CC[C@@H](c1ccccc1)n1c(=O)n2n(c1=O)[C@H]1[C@H](O)[C@H]3O[C@@H]3/C(=N/OCC(C)C)[C@@H]1CC2,/,/,/,/,/,.[13.5 µM]
CCOC(=O)c1c(C)oc2c1c(C(c1cccnc1)N1CCCCC1)c(O)c1ccccc12 (stereo not given),.,.,.,?,.,?
COc1ccc(NC(=O)COC(=O)c2ccc([N+](=O)[O-])o2)cc1Cl,.,.,/,/,/,22µM
Cc1cc(NC(=O)COC(=O)[C@H](Cc2c[nH]c3ccccc23)NC(=O)c2ccc(F)cc2)no1,.,.,.,?,.,.
COC(=O)N1C(c2ccccc2)=Cc2ccccc2C1C1(C(=O)OC)CCCC1=O (stereo not given),.[9.22 µM],.,/,/,.,.
CCOc1ccc(NC(=O)CN(c2ccc(OC)cc2)S(C)(=O)=O)cc1,?,.,.,?,.,?
CC(=O)Nc1sc2c(c1C(c1ccncc1)N1CCOCC1)CCCC2 (stereo not given),?,.,/,/,/,25µM
CCOC(=O)N1CCC(NC(=O)C2CCCN(S(=O)(=O)c3ccc4c(c3)oc(=O)n4C)C2)CC1 (stereo not given),?,.,.,-89.9,.,.
CC(=O)N1CCC2(CCN(Cc3cc(C(F)(F)F)cc(C(F)(F)F)c3)CC2)CC1,/,.,/,/,.,.
CC1(C)CC(=O)c2cc3c(N)c(C(=O)NCc4ccccc4)sc3nc2C1,.,.,.,.,.,?
Cc1ccc(C)c(N2CCN(C(=O)c3ccccc3Br)CC2)c1,.,.,.,-80,.,.
CC(C)NC(=O)c1cc2c(s1)CCCC2,.,.,.,.,22µM,?
Cn1nnc2c(NCc3c(F)cccc3F)ncnc21,.,/,/,/,/,/
O=C(NCC1COc2ccccc2O1)C1CCN(S(=O)(=O)c2cccc3nsnc23)CC1 (stereo not given),.,.,.,-85.4,.,.
CC(C)(C)c1ccc(C(=O)NC(=S)Nc2ccc(N3CCOCC3)cc2)cc1,?,.,/,-123.3,.,10µM
COc1ccc(C(=O)Nn2c(SCC(=O)NC3CCCCC3)nc3ccccc3c2=O)cc1,.,14µM,.,.,.,?
CC1CC2=C(NC(=S)NC2c2ccc(F)cc2)/C(=C/c2ccc(F)cc2)C1 (stereo not given),.,.,.,.,.,3.5µM
CCN(CC)Cc1cc(C(C)=O)ccc1OCC(C)C,.,.,.,.,.,1.1µM
SMILES,Lamin A splicing,KinaseGlo FLuc,IMPase inh,PNC assembly inh,HPGD inh,ALDH1A1 block
O=C(N/N=C/c1c[nH]c2ccccc12)c1sc2ccccc2c1Cl,.,.,.,?,.,?
COC(=O)c1cccc(NS(=O)(=O)c2ccc(OC)c(OC)c2)c1C,?,.,.,-84,.,.
COC(=O)[C@@H]1C[C@H]1[C@@H](NC(=O)c1cccnc1)c1ccccc1,/,.,/,/,.,.
Cc1nc(C)n(CC(O)COc2ccc(C(=O)c3ccccc3)cc2)n1 (stereo not given),?,.,.,-95,.,.
O=C(NC(Cc1c[nH]c2ccccc12)C(=O)N/N=C/c1cccc2ccccc12)c1cccs1 (stereo not given),?,.,.,.,.,.
Cc1cccc(-c2nnc3n2N=C(c2ccccc2Br)CS3)c1,?,.,.,.,2.51µM,?
CCc1ccc(NC(=O)CSC2=Nc3ccccc3C3=NC(CC(=O)NCc4ccccc4)C(=O)N23)cc1 (stereo not given),.,/,/,/,/,/
COc1ccc(C(=O)Nc2cccc(OC)c2)cc1,.,7.94µM,.,?,.,?
CC(=O)Nc1ccc(OCC(O)CNC2CCCC2)cc1 (stereo not given),?,.,?,.,.,18µM
COc1cc(NC(=O)C2=C(N3CCOCC3)/C(=C/c3ccc(Cl)cc3)CC2)cc(OC)c1OC,.,.,.,?,.,.
CCOC(=O)c1cc(CC)sc1NC(=O)c1cc([N+](=O)[O-])ccc1N1CCOCC1,.,.,.,-83.9,.,?
CCOc1ccc2c(c1)sc1nc(=O)n(-c3ccc(Cl)c(Cl)c3)c(=O)n12,/,/,.,/,/,/
COc1ccc2c(c1)c(CC(=O)O)c(C)n2Cc1ccc(Cl)cc1,?,.,.,/,.,25.1µM
COc1cccc(S(=O)(=O)NCc2ccc(C(=O)NCc3ccco3)cc2)c1,.,.,.,?,.,14µM
COc1ccc(NC(=O)CSC2=NCCN2)cc1,.[9.22 µM],.,/,/,/,.
COc1ccc(CCNC(=O)c2nc3ncccn3n2)cc1OC,.,.,.,-106.5,.,.
CC1CCc2c(sc3nnn(Cc4ccccc4Cl)c(=O)c23)C1 (stereo not given),/,/,.,/,/,/
O=C1CC(c2nnc(Cc3ccccc3Cl)o2)CN1c1ccccc1 (stereo not given),/,/,.,/,/,/
C/C(=N\Nc1cc(C)nc(-c2ccccc2)n1)c1cccc([N+](=O)[O-])c1,/,.,/,/,/,13µM
COc1ccccc1CNC(=O)C1COc2ccccc2O1 (stereo not given),.,.,.,.,16µM,.
Cc1ccc(CN(C(=O)COc2cccc(Cl)c2)c2ccccn2)o1,.,/,/,/,/,/
Cn1c(=O)c(-c2cccc(C#N)c2)nc2cnc(Oc3ccccc3)nc21,.,/,/,/,/,?
CCN1C(=O)/C(=C\C(=O)c2cccs2)c2cc(Br)ccc21,.,.,/,/,/,11.2µM
CCOCCc1nn2c(=O)cc(COC(=O)c3ccc(NC(=O)c4ccc(F)cc4)cc3)nc2s1,.,/,/,/,/,/
CCOc1cc(C(=O)NC(=S)Nc2ccc(Cl)c(C(=O)O)c2)cc(OCC)c1OCC,/,/,/,/,/,19µM
CCOc1ccc(C(=O)NCCc2sc(-c3ccc(F)cc3)nc2C)cc1,.,/,/,/,/,/
CSCCC(NS(=O)(=O)c1cccs1)C(=O)Nc1ccc(C)c(Cl)c1 (stereo not given),/,/,.,/,/,/
Cc1ccccc1-n1c(SC/C(O)=C(\C#N)c2nc3ccccc3[nH]2)nnc1-c1ccncc1,.,.,.,.,.,?
Cc1cc(C)nc(SCC(=O)Nc2ccc(N3CCOCC3)c(Cl)c2)n1,?,.,.,.,.,22.4µM
